For nine sequences, binding signal results are on record in PMC8384837, “Expanding the binding specificity for RNA recognition by a PUF domain”.

Holding throughout (test): yeast three-hybrid, YBZ-1, SC-Leu-His + 0.5 mM 3-AT, 4 days
Holding throughout (details): tags: N-Gal4 AD-HA kept; label: inside an RPR1-promoter hybrid RNA with tandem MS2 sites; ssRNA

One assay concerns the target PUM1 PUF domain R5-RRM (Homo sapiens, UniProt Q14671 828-1176, C1007R;Q1011M). The procedure, abridged:
(§1)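 Pumilio-1 PUF domain libraries, randomized at the three base-contacting residues of each repeat, were co-expressed with matching RNA elements from a centromeric plasmid in strain YBZ-1, which carries a LexA–MS2 coat fusion and a HIS3 reporter. Transformants grew for four days on SC-Leu (input) or on SC-Leu-His + 0.5 mM 3-AT (selection), and the repeat regions were PCR-amplified and Illumina-sequenced. The interaction score is the log change in variant frequency from input to selection. That logarithm is base 2, with a pseudocount of 1 where a variant was absent.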

Another assay has as its target T1, PUM1 PUF domain R6-AWR (Homo sapiens, UniProt Q14671 828-1176, N1043A;Y1044W;Q1047R).
T1 sequence: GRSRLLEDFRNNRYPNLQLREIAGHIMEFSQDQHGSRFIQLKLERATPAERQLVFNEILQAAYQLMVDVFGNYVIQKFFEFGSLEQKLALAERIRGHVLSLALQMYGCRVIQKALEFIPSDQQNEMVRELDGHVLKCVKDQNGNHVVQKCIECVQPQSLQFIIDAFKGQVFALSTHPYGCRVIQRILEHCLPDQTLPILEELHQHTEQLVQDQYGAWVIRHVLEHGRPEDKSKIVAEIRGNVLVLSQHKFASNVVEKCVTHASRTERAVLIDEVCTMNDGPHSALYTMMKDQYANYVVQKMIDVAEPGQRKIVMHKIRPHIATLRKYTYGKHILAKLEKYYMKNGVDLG
The procedure, abridged:
as §1

The next assay concerns the target PUM1 PUF domain R4-ANA (Homo sapiens, UniProt Q14671 828-1176, N971A;H972N;Q975A). The procedure, abridged: as §1
The next assay concerns the target PUM1 PUF domain R5-KKD (Homo sapiens, UniProt Q14671 828-1176, C1007K;R1008K;Q1011D). The essentials: as §1
For another assay, the target named is PUM1 PUF domain R4-GND (Homo sapiens, UniProt Q14671 828-1176, N971G;H972N;Q975D). The procedure, abridged:
as §1

The target in another assay is PUM1 PUF domain R3-PFD (Homo sapiens, UniProt Q14671 828-1176, C935P;R936F;Q939D). The procedure, abridged: as §1
A further assay addresses PUM1 PUF domain R3-SRK (Homo sapiens, UniProt Q14671 828-1176, C935S;Q939K). The essentials: as §1
In the next assay the target is PUM1 PUF domain R2-RRT (Homo sapiens, UniProt Q14671 828-1176, N899R;Y900R;Q903T). The procedure, abridged: as §1
The next assay addresses PUM1 PUF domain R2-MVW (Homo sapiens, UniProt Q14671 828-1176, N899M;Y900V;Q903W). The procedure, abridged:
as §1

The next assay addresses PUM1 PUF domain R2-KLS (Homo sapiens, UniProt Q14671 828-1176, N899K;Y900L;Q903S). The procedure, abridged:
as §1

“GGCUAGAACUAGUGGAUCCCCCGGCGCCCGGCGGCUCGAGCCCGGGUAAGUGUUAAUAGUCUGCAUGCCGCCGGGCGCCAUGCCUGCAGGUCGACUCUAGAAAACAUG”: in the assay with PUM1 PUF domain R5-RRM, the binding signal is 4.73 log2 enrichment (interaction score).

“GGCUAGAACUAGUGGAUCCCCCGGCGCCCGGCGGCUCGAGCCCGGGUAAGUGCAAAUAGUCUGCAUGCCGCCGGGCGCCAUGCCUGCAGGUCGACUCUAGAAAACAUG”: the binding signal with PUM1 PUF domain R6-AWR was 2.34 log2 enrichment (interaction score).

On to “GGCUAGAACUAGUGGAUCCCCCGGCGCCCGGCGGCUCGAGCCCGGGUAAGUGUACAUAGUCUGCAUGCCGCCGGGCGCCAUGCCUGCAGGUCGACUCUAGAAAACAUG”, for which the binding signal with PUM1 PUF domain R4-ANA was 2.08 log2 enrichment (interaction score).

On to “GGCUAGAACUAGUGGAUCCCCCGGCGCCCGGCGGCUCGAGCCCGGGUAAGUGUGAAUAGUCUGCAUGCCGCCGGGCGCCAUGCCUGCAGGUCGACUCUAGAAAACAUG”, for which, in the assay with PUM1 PUF domain R5-RRM, the binding signal is 1.28 log2 enrichment (interaction score).

Consider “GGCUAGAACUAGUGGAUCCCCCGGCGCCCGGCGGCUCGAGCCCGGGUAAGUGUCAAUAGUCUGCAUGCCGCCGGGCGCCAUGCCUGCAGGUCGACUCUAGAAAACAUG”, for which the binding signal with PUM1 PUF domain R5-RRM is 4.35 log2 enrichment (interaction score); in the assay with PUM1 PUF domain R5-KKD, 3.56 log2 enrichment (interaction score).

With “GGCUAGAACUAGUGGAUCCCCCGGCGCCCGGCGGCUCGAGCCCGGGUAAGUGUAUAUAGUCUGCAUGCCGCCGGGCGCCAUGCCUGCAGGUCGACUCUAGAAAACAUG”, the binding signal with PUM1 PUF domain R4-ANA is 3.28 log2 enrichment (interaction score); with PUM1 PUF domain R4-GND it was 3.04 log2 enrichment (interaction score).

Consider “GGCUAGAACUAGUGGAUCCCCCGGCGCCCGGCGGCUCGAGCCCGGGUAAGUGUAAUUAGUCUGCAUGCCGCCGGGCGCCAUGCCUGCAGGUCGACUCUAGAAAACAUG”, for which the results for the binding signal with PUM1 PUF domain R3-PFD and in the assay with PUM1 PUF domain R3-SRK were 4.25 log2 enrichment (interaction score) and 2.4 log2 enrichment (interaction score), respectively.

On to “GGCUAGAACUAGUGGAUCCCCCGGCGCCCGGCGGCUCGAGCCCGGGUAAGUGUAAAGAGUCUGCAUGCCGCCGGGCGCCAUGCCUGCAGGUCGACUCUAGAAAACAUG”, for which the binding signal with PUM1 PUF domain R2-RRT was 2.91 log2 enrichment (interaction score); with PUM1 PUF domain R2-MVW it was 3.45 log2 enrichment (interaction score); in the assay with PUM1 PUF domain R2-KLS it was 2.37 log2 enrichment (interaction score).

For “GGCUAGAACUAGUGGAUCCCCCGGCGCCCGGCGGCUCGAGCCCGGGUAAGUGUAAAUAGUCUGCAUGCCGCCGGGCGCCAUGCCUGCAGGUCGACUCUAGAAAACAUG”, the binding signal with PUM1 PUF domain R3-PFD was 5.31 log2 enrichment (interaction score); with PUM1 PUF domain R5-RRM it was 2.27 log2 enrichment (interaction score); with PUM1 PUF domain R6-AWR it was 5.74 log2 enrichment (interaction score).
